KB-3-1 cytotox: kills parental KB-3-1 adenocarcinoma cells; Potency, µM (highest dose often 46.1 µM), hits mostly cytotoxic; AID 1347075; KB-3-1 viability, CellTiter-Glo ATP luminescence, 72 h; 400,000 compounds, 1.4% hits; further: potency means the concentration at half of the fitted maximal effect; on the % scale 0 is the no-effect control and ±100 the full control effect; nearly all actives have a fitted effect of over 60% in size
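Cells are dispensed, compounds pinned in, plates held at 37 °C for 72 h, then CellTiter-Glo is added and luminescence read after 10 minutes. Cell line: parental KB-3-1 in phenol-red-free DMEM, 10% FBS.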
KB-V1 cytotox: KB-V1 MDR subline cytotoxicity | KB-V1 MDR cells viability, CellTiter-Glo, 72 h | Potency, µM (titrated, usually from 46.1 µM), usual class: cytotoxic | 400,000 compounds, 3.4% hits | AID 1347076; further: potency means the concentration at half of the fitted maximal effect; on the % scale 0 is the no-effect control and ±100 the full control effect; nearly all actives have a fitted effect of over 60% in size
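Drug-selected KB-V1 cells, grown in DMEM lacking phenol red with 10% FBS, receive compound titrations; after three days at 37 degrees C, surviving cell ATP is quantified by CellTiter-Glo luminescence and responses normalized and curve-fitted.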
ASM inhibitor: inhibitors of human secretory acid sphingomyelinase | AID 504937 | 340,000 compounds, 0.006% hits | Potency, µM (titrated, usually from 57.5 µM), without a hit: at the highest dose activity change, negative = inhibition, hits mostly inhibitors | P17405 | placental ASM, HMU-PC fluorogenic substrate, 60 min; further: potency means the concentration at half of the fitted maximal effect
Target sequence (P17405 47-631 limits assumed): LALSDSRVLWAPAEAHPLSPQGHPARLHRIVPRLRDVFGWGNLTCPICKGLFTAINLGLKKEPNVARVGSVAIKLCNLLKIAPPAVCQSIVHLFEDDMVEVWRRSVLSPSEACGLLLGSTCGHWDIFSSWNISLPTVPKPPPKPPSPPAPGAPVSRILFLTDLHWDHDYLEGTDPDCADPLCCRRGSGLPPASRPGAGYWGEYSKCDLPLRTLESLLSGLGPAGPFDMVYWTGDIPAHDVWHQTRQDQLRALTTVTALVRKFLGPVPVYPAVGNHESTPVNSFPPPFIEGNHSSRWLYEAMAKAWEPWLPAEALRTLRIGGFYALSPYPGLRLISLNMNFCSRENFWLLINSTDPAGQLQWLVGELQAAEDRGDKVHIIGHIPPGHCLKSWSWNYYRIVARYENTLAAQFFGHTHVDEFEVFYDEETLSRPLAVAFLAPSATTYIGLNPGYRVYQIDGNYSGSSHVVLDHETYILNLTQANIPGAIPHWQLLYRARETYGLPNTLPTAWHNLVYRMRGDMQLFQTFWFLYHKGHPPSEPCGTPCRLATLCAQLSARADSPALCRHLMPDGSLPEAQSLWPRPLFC
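Human placenta-derived ASM enzyme was preincubated with compound for 10 minutes at room temperature, then given fluorogenic substrate HMU-PC0 (9 uM final) for 60 minutes at 37 °C; a pH 10 stop preceded fluorescence reading at Ex 386/Em 447 nm.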
MCF10A rereplic: DNA re-replication induction in MCF 10a cells | MCF 10A DNA re-replication, Hoechst nuclear intensity, 48 h | Potency, µM (top dose mostly 46.1 µM), without a hit: top-dose activity, positive = re-replication, actives largely listed as activators | 350,000 compounds, 2.9% hits; further: potency means the concentration at half of the fitted maximal effect; % of control where 0% means no effect; nearly all actives have a fitted effect of over 50% in size
SW480 rerep: induces DNA re-replication in SW480 colon adenocarcinoma cells; SW480 DNA re-replication, Hoechst DNA content imaging, 48 h; Potency, µM (titrated, usually from 46.1 µM), inactives show at the top dose re-replication activation, actives largely listed as activators; 340,000 compounds, 1.8% hits; further: potency means the concentration at half of the fitted maximal effect; % of control where 0% means no effect; nearly all actives have a fitted effect of over 55% in size
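250 cells/well; 23 nL cpd via pin tool; 48 hr, 37 C, 5% CO2; Hoechst 40 min; imager read of total nuclear intensity, ex 405/em 500-530 nm.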
Giardia killer: kills Giardia lamblia; Giardia lamblia trophozoite viability; activity change, % at 7.66 µM, hits read low; 340,000 compounds, 0.15% hits; in the data active means activity change below about -80%; inconclusive means between about -30% and that limit;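 further: parasites exposed to compound for two days anaerobically before the ATP read; on the % scale 0 is the no-effect control and ±100 the full control effect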
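Trophozoites 100 cells/well + cpd; 48 hrs, 37 deg C, anaerobic. ATPLite 1-Step added, 15-30 min RT, luminescence read (ATP-based viability).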
* = called active by the depositor; i = inactive; u = inconclusive; x = not tested or not shown. In the library only some 6.9% were active in any assay of this set; here they are far more common. Unless noted, the call rests on the fitted dose curve; in most records, active means well fitted curve in the direction sought with a large enough effect; inconclusive means small, poorly fitted or top-dose-only effect, or another doubt; inactive means no such curve, though single readings can be large; an effect the other way counts as inactive or inconclusive.

SMILES	KB-3-1 cytotox	KB-V1 cytotox	ASM inhibitor	MCF10A rereplic	SW480 rerep	Giardia killer
Cc1cccc(/C=N/NC(=O)c2cc(-c3cccnc3)nc3c2c(C)nn3-c2ccccc2)c1	i	15µM*	9%	u	-2%	2
COc1ccc2c(c1)CCc1c(C(=O)N3CCCc4ccccc43)noc1-2	21µM*	7.3µM*	2%	u	12%	-5
Nc1ncn([C@H]2C[C@H](O)[C@@H](CO)O2)c(=O)n1	i	i	-2%	-2%	0.23µM*	u
C=CCn1c(-c2ccc(OC)cc2)csc1=Nc1c(C)n(C)n(-c2ccccc2)c1=O	16µM*	8.2µM*	-1%	1%	2%	-4
O=C1OC(C(=O)Nc2cc(C(F)(F)F)ccc2Cl)Cc2ccccc21 (centres undefined)	i	i	x	x	x	x
COc1ccc(-n2cc(-c3ccccc3)c3c(N4CC(C)OC(C)C4)ncnc32)cc1 (centres undefined)	i	u	-8%	23µM*	15%	13
Cc1ncc(CO)c(C=O)c1O	x	x	x	-1%	-7%	x
COc1ccccc1C(=O)Nc1c(C(=O)N2CCN(c3ccccc3F)CC2)oc2ccccc12	i	i	x	x	x	x
O=C(Nc1nnc(-c2ccncc2)s1)Nc1ccc(Cl)cc1F	i	i	x	x	x	x
O=S(=O)(/N=S1\CC=CCN1S(=O)(=O)c1ccccc1)c1ccccc1 (centres undefined)	i	i	4%	18µM*	u	-10
NNC(=O)c1cc2cc3ccccc3nc2s1	i	i	-1%	12µM*	6%	0
Cc1ccc2nc(SCC(=O)N3CCC(C)CC3)nc(=O)n2c1	i	18µM*	1%	-6%	-11%	-2
Cc1ccc(-c2nc(N=Nc3ccc(O)cc3)n[nH]2)cc1	i	13µM*	-7%	u	-3%	1
Cc1cc(C)nc(Nc2ncc(O)n2-c2ccc(C)c(C)c2)n1	i	12µM*	1%	15%	-1%	-5
COc1ccc(CN(C)CCCn2cnc(C(=O)Nc3ccc(C)c(C)c3)n2)cc1OC	i	i	-5%	u	u	-17
CCN1C(=O)c2ccccc2S(=O)(=O)c2ccc(C(=O)NCc3ccc(C)cc3)cc21	i	i	x	x	x	x
COc1ccc(C2Nc3cc(OC)ccc3-n3cccc32)cc1 (centres undefined)	i	u	i	16µM*	21µM*	-18
CCCCS(=O)(=O)Nc1ccc2c(c1)ncn2C1CCCCC1	i	u	1%	23µM*	3%	7
NC(=O)c1ccc(N2CCN(S(=O)(=O)c3ccccc3)CC2)c([N+](=O)[O-])c1	18µM*	9.2µM*	-4%	35%	-4%	-2
Cc1ccc(OCC(=O)Nc2ccc(O)c(-c3nc4ccccc4o3)c2)cc1	u	u	25%	16µM*	-6%	17
Cc1ccc(-c2cc(C(F)F)nc(N3CCOCC3)n2)cc1	i	i	3%	u	11%	-11
O=C(Nc1ccc(N2CCCC2)c(Cl)c1)c1ccc2c(c1)OCCO2	u	i	3%	11%	1%	-19
CCOc1ccc(CCn2c(-c3ccco3)nc3ccccc3c2=O)cc1OCC	u	7.3µM*	-4%	u	u	12
CCN1CCC(N(Cc2ccc(F)cc2)C(=O)Nc2cc(Cl)ccc2C(=O)OC)CC1	i	i	x	x	x	x
CCNc1cc(S(=O)(=O)C(F)(F)F)ccc1N	u	23µM*	1%	19%	1%	4
SMILES	KB-3-1 cytotox	KB-V1 cytotox	ASM inhibitor	MCF10A rereplic	SW480 rerep	Giardia killer
Nc1nc(=S)[nH]c2n[nH]nc12	i	i	x	x	x	x
Cc1ccc(OCC(=O)Nc2nnc(S(=O)(=O)N3CCc4ccccc43)s2)cc1	i	u	x	x	x	x
COCCCN=C1NN=C(c2cc(C)n(Cc3ccccc3Cl)c2C)CS1	1.3µM*	1.5µM*	3%	u	0.65µM*	-11
COc1ccc(/C=C2\Sc3ccc(C(=O)NCC4CCCO4)cc3N(C)C2=O)cc1 (centres undefined)	i	i	0%	23µM*	23µM*	-3
N=c1oc2cc(O)ccc2cc1C(=O)Nc1ccc(Cl)cc1	u	i	i	1.6µM*	2.6µM*	4
O=C(CSc1nnc(-c2cccnc2)o1)c1cc2ccccc2oc1=O	i	u	0%	u	-8%	-10
C#CC[N+](C)(C)CCCCCCCCCCCC	2.1µM*	i	-9%	26µM*	12µM*	8
COc1cccc(/C=N/NC(=O)COc2cccc3cccnc23)c1O	u	i	3%	u	13µM*	-7
CCOc1ccc(N(C)S(=O)(=O)c2cc(-c3cc(C)no3)ccc2OC)cc1	i	i	-8%	10%	-36%	21
OC(c1cc(C(F)(F)F)nc2c(C(F)(F)F)cccc12)C1CCCCN1 (centres undefined)	u	u	-5%	u	u	-6
CN(C)c1ccc(CNC(=O)c2ccc(Cn3c(SCc4ccccc4)nc4cccnc43)cc2)cc1	i	i	x	x	x	x
COc1ccc(Br)cc1/C=N/n1c(C)nc2ccccc2c1=O	i	i	-8%	9%	-4%	8
CCCCCC(=O)N[C@@H](c1ccccc1)[C@@H](O)C(=O)O[C@H]1C[C@@]2(O)[C@@H](OC(=O)c3ccccc3)C3[C@](C)(C(=O)[C@H](OC(C)=O)C(=C1C)C2(C)C)[C@@H](O)C[C@H]1OC[C@@]31OC(C)=O (some centres undefined)	0.21µM*	u	-14%	u	0.18µM*	8
COc1ccc(NC(=O)C(NS(=O)(=O)c2cccc3nsnc23)C(C)C)cc1 (centres undefined)	i	i	x	x	x	x
CCOC(=O)Cn1c(S(=O)(=O)Cc2ccc(F)cc2)nc(-c2ccccc2)c1-c1ccccc1	i	i	-3%	-3%	-1%	u
COc1ccccc1CCNC(=O)c1cc2ccccn2n1	i	i	x	x	x	x
Cc1ccc(C)c(CSc2nnc(-c3cccnc3)o2)c1	i	18µM*	-2%	23%	1%	-1
CC(=O)Nc1ccc(Sc2ccc([N+](=O)[O-])o2)cc1	i	u	-3%	1.8µM*	5.8µM*	4
CCn1c(C(=O)NCc2ccccn2)cc2sccc21	i	15µM*	5%	10%	-6%	-8
COc1ccc(/C=N\NC(=O)c2ccccc2Cl)cc1COc1c(F)c(F)c(F)c(F)c1F	u	i	-16%	9.2µM*	u	1
